One experiment deals with Albumin (Bos taurus) (UniProt P02769). Nature of the experiment: bovine serum albumin binders on microarray, profiling panel, artefact control for SMM control protein annotation, biochemical, small-molecule microarray, Alexa647 label, 635/667 nm fluorescence (AID 1118).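 Further: score merges 667 nm emission intensity and signal-to-noise per printed compound spot.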 To be noted: BSA-A647 binding, fluorescence 635 nm, higher = more signal.
Experiment [1] can be described thus: small-molecule microarray binders of probe aXIP, primary screen, biochemical, NeuroSMM set, 635/667 nm fluorescence (AID 1119).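 Further: probe is the protein aXip251-270 applied at 1 µg/mL to compound-printed slides; binding of probe to printed compounds measured as 667 nm fluorescence plus signal to noise.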 To be noted: higher = more signal, called active from +8 up or from −8 down.
Experiment [2] can be described thus: small-molecule binders of probe aNOTCH3, primary screen, biochemical, small-molecule microarray, 635/667 nm fluorescence (AID 1120).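 Further: probe is a biotin-tagged antibody raised against NOTCH3 rather than NOTCH3 protein; score merges spot fluorescence near 667 nm with spot signal to noise.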 To be noted: higher = more signal.
Experiment [3] can be described thus: small-molecule binders of probe aNOTCH2, primary screen, biochemical, small-molecule microarray, 635/667 nm fluorescence (AID 1121).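 Further: score merges feature fluorescence read at 667 nm with its signal to noise.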 To be noted: higher = more signal.
The target in experiment [4] is Carbonic anhydrase 2 (Homo sapiens) (UniProt P00918). The experiment in a line: CAII small-molecule binders, profiling panel, biochemical, small-molecule microarray, Alexa647-labelled CAII (AID 1122). The settings on record: CAII-A647 binding fluorescence, higher = more signal.
Experiment [5] in a line: COS7 lysate on small-molecule microarray, probe aHis, 635 nm (AID 1123).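 Further: z-score combines 667nm fluorescence intensity with signal-to-noise per printed compound spot.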 To be noted: COS7 cell lysate, fluorescence, higher = more signal.
The nature of experiment [6]: compound binding in COS7 lysate, probe aLAP1, primary screen, cell lysate, small-molecule microarray (AID 1124).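 Further: lysate comes from COS7 cells expressing LAP1 and is applied at 0.3 µg/mL; score merges spot fluorescence near 667 nm with signal-to-noise over triplicate slides.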 To be noted: probe aLAP1, fluorescence, higher = more signal.
In a further experiment the test system is Sam68 (KHDRBS1). Nature of the experiment: Sam68 small-molecule binders, primary screen, biochemical, small-molecule microarray, 635 nm fluorescence (AID 1125).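 Further: score merges 667 nm channel intensity with signal to noise over triplicate slides.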 To be noted: small-molecule microarray binding, higher = more signal.
Experiment [7] deals with Chordin-like protein 2 (CHRDL2). Nature of the experiment: CHRDL2 small-molecule binders, primary screen, biochemical, small-molecule microarray, 635 nm fluorescence (AID 1126).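 Further: printed compound slides probed with Chrdl2 protein at 4 µg/mL for 1 h at 4 C; score merges 667 nm emission intensity with signal to noise over three replicate slides.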 The settings on record: small-molecule microarray binding, fluorescence 635 nm; higher = more signal.
Experiment [8] addresses Concanavalin-A (Canavalia ensiformis) (UniProt P02866). The experiment in a line: ConA small-molecule binders, primary screen, artefact control for SMM control protein annotation, biochemical, small-molecule microarray, Alexa647 label, 635 nm (AID 1127).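 Further: z combines 667 nm emission intensity with signal-to-noise across three replicate slides.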 To be noted: ConA-A647 binding fluorescence, higher = more signal.
A short description of experiment [9]: anti-His antibody binders, primary screen, artefact control for SMM control protein annotation, biochemical, small-molecule microarray, 635 nm fluorescence (AID 1128).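 Further: score merges feature fluorescence with signal-to-noise for each printed compound spot.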 To be noted: anti-His Alexa647 antibody binding, higher = more signal.
Experiment [10] relates to Human papillomavirus type 1a E7 protein (residues 1-88). Nature of the experiment: HPV1a E7 small-molecule binders, primary screen, biochemical, small-molecule microarray, residues 1-88, 635 nm (AID 1129). The settings on record: small-molecule microarray binding, fluorescence 635 nm; higher = more signal.
For experiment [11], the target named is Focal adhesion kinase 1 (Homo sapiens) (UniProt Q05397). Nature of the experiment: small-molecule microarray binders of FAK, primary screen, biochemical, 635/667 nm fluorescence, BSA, DTT (AID 1130).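 Further: composite of spot emission at 667 nm and signal to noise over triplicate slides.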 To be noted: PTK2 binding, 635 nm fluorescence, higher = more signal.
Experiment [12] relates to Fibrinogen (Alexa647-labelled). Nature of the experiment: fibrinogen binders on compound microarrays, profiling panel, artefact control for SMM control-protein annotation, biochemical, small-molecule microarray, 635/667 nm fluorescence (AID 1131).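 Further: z-score merges 667 nm fluorescence with per-spot signal-to-noise over triplicate slides.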 To be noted: fibrinogen-A647 binding fluorescence, higher = more signal.
The target in experiment [13] is Follistatin (Homo sapiens) (UniProt P19883). Nature of the experiment: follistatin binders on small-molecule microarrays, primary screen, biochemical, small-molecule microarray, 635/667 nm fluorescence (AID 1132). The settings on record: FST binding, 635 nm fluorescence, higher = more signal.
Experiment [14] deals with Fibroblast growth factor 2 (Homo sapiens) (UniProt P09038). The experiment in a line: FGF2 binders on small-molecule microarrays, primary screen, biochemical, small-molecule microarray, 635/667 nm fluorescence (AID 1133). The settings on record: small-molecule microarray binding, FGF2, fluorescence 635/667; higher = more signal.
The nature of experiment [15]: mitochondrial membrane potential change in A549 cells, profiling panel, cell-based, JC-1 fluorescence, basal, 24 h, 100 nL (AID 1138).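 Further: A549 lung adenocarcinoma cells under basal conditions with no added stimulus; test concentration not given here.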 To be noted: higher = more signal.
A further experiment relates to Lefty1. Nature of the experiment: Lefty1 binders on small-molecule microarrays, primary screen, biochemical, small-molecule microarray, 635/667 nm fluorescence (AID 1139). The settings on record: small-molecule microarray binding, fluorescence 635/667; higher = more signal.
Experiment [16] concerns wheat germ agglutinin (Triticum aestivum), Alexa647-labelled. The experiment in a line: wheat germ agglutinin binders on compound microarrays, profiling panel, artefact control for SMM control-protein annotation, biochemical, small-molecule microarray, 635/667 nm fluorescence (AID 1140).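 Further: score merges 667 nm feature emission with signal to noise over triplicate slides.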 To be noted: WGA-A647 binding, 635 nm fluorescence, higher = more signal.
In experiment [17] the target is Luciferin 4-monooxygenase (Photinus pyralis) (UniProt P08659). Nature of the experiment: firefly luciferase enzyme inhibitors, primary screen, biochemical, luminescence, purified enzyme, 2006 set (AID 1141).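 Further: cell-free assay with purified firefly luciferase at 100 ng per well in PBS; test concentration not given here.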 To be noted: SteadyGlo luminescence, 30 min, higher = more signal, called active from +8 up or from −8 down.

Calls of active or inactive are those of the source.

Sequence of Concanavalin-A (Canavalia ensiformis) (P02866 whole entry, looked up): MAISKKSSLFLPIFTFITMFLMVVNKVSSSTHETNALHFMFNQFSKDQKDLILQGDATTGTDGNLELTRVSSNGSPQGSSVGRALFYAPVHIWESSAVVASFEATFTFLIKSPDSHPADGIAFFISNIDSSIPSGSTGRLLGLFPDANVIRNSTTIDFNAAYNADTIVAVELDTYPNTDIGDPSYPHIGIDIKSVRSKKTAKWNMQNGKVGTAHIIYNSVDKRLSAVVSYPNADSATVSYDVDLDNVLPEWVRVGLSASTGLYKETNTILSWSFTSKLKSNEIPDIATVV
Sequence of Follistatin (Homo sapiens) (P19883 whole entry, looked up): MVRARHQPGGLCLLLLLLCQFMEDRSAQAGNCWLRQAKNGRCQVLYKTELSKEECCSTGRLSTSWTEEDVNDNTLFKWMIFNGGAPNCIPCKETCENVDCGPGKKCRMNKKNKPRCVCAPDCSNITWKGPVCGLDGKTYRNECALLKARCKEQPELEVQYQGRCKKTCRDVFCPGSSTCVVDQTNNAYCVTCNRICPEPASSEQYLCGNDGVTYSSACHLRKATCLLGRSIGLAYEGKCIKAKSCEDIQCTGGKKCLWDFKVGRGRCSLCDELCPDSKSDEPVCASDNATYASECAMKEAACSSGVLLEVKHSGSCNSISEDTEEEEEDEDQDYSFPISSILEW
Sequence of Fibroblast growth factor 2 (Homo sapiens) (P09038 whole entry, looked up): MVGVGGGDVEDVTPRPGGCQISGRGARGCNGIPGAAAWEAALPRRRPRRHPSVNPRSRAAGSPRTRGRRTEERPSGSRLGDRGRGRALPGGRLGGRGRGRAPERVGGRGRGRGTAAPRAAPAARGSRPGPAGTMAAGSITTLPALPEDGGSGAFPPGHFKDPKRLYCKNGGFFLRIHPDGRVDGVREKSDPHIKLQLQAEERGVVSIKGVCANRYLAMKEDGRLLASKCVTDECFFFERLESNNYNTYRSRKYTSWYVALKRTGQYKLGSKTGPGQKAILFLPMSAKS
Sequence of Albumin (Bos taurus) (P02769 whole entry, looked up): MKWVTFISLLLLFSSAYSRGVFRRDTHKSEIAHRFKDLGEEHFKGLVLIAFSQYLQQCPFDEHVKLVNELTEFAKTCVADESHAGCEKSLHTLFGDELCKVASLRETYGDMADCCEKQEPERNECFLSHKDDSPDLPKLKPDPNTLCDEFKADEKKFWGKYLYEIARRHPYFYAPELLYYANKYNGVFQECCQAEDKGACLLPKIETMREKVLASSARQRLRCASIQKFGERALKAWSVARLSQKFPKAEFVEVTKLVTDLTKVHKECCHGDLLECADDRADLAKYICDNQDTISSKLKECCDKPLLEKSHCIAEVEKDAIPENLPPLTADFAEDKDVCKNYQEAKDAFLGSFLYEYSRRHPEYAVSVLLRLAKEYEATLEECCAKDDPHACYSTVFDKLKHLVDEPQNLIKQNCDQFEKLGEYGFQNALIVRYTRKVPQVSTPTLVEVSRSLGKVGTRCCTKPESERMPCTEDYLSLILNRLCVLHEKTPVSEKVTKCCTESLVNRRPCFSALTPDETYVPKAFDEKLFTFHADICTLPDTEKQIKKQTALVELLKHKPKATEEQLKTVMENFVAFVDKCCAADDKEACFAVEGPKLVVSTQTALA
Sequence of Focal adhesion kinase 1 (Homo sapiens) (Q05397 whole entry, looked up): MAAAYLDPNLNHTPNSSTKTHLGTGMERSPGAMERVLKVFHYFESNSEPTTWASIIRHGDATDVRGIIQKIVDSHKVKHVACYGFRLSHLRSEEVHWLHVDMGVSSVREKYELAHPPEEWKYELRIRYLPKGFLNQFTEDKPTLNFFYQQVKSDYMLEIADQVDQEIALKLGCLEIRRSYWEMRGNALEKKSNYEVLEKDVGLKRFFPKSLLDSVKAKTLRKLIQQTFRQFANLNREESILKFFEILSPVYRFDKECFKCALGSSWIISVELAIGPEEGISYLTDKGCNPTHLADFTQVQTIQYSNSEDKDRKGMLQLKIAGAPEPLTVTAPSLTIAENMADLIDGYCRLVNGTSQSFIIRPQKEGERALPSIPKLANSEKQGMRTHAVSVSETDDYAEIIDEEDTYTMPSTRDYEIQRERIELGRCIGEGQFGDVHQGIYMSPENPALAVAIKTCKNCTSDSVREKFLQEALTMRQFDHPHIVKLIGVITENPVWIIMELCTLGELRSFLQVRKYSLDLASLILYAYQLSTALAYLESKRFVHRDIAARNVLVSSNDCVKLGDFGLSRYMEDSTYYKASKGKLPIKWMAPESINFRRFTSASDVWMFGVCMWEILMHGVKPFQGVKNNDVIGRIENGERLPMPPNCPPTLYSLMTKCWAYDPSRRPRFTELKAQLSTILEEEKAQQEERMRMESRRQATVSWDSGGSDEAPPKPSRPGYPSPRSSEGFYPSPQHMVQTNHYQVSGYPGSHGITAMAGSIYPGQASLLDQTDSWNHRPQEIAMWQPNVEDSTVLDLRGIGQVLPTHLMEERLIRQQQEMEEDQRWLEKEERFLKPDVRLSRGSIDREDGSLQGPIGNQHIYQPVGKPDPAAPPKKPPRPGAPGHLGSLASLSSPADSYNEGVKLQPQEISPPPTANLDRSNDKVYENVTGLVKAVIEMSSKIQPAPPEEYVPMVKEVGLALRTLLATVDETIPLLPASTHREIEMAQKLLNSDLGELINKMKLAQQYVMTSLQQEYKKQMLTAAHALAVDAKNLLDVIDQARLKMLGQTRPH
Sequence of Luciferin 4-monooxygenase (Photinus pyralis) (P08659 whole entry, looked up): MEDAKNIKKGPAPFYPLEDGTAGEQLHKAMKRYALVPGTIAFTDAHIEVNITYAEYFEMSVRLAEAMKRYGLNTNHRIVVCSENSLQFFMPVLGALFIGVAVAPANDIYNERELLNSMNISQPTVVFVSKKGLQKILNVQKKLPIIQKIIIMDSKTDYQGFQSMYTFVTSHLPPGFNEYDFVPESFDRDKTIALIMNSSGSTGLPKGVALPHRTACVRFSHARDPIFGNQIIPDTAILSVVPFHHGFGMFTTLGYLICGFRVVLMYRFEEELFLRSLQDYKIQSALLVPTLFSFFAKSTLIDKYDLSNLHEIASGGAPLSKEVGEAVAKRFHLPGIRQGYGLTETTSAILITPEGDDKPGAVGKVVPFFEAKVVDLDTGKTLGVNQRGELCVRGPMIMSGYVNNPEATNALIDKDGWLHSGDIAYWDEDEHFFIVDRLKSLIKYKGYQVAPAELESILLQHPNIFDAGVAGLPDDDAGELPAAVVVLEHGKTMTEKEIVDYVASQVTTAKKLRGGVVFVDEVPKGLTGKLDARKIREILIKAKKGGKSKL

Consider `CC1(C)O[C@H]2OC([C@H](O)CON3C(=O)c4ccccc4C3=O)[C@H](O)[C@H]2O1` (stereo not given in full), for which the composite z-score is 0.107 in the experiment with Albumin (Bos taurus); -0.135 in experiment [2]; 0.117 in [3]; 0.341 in experiment [4]; -0.378 in [5]; -0.0948 in [6]. In addition, the composite z-score is 0.29 with Sam68 (KHDRBS1); 0.0988 in [7]; -0.371 in [8]; 0.547 in experiment [9]; -0.103 in [10]; 0.433 in experiment [11]. Moreover, the composite z-score in experiment [12] was determined as 0.12; in experiment [13], 0.0275; in [14], 0.495; in the experiment with Lefty1 it was 0.291; in experiment [16], 0.561. In addition, in [1], the composite Z-score is -0.282 (inactive). Besides, the figures for the z-score in experiment [15] and in experiment [17] were -0.487 and -0.317 (inactive), respectively.
With `CO[C@H]1COC(=O)CCC[C@H](C)[C@@H](OC)COC(=O)CC=C[C@@H]1C`, the composite z-score with Albumin (Bos taurus) was -0.553; in experiment [2], -0.136; in experiment [3] it was -0.0766; in experiment [4] it was -0.298; in experiment [5], -0.378; in experiment [6] it was -0.0711. Also, the composite z-score was 0.113 in the experiment with Sam68 (KHDRBS1); 0.896 in [7]; -0.427 in experiment [8]; 1.36 in experiment [9]; -0.117 in [10]; -0.246 in experiment [11]. Moreover, the composite z-score was -0.0891 in [12]; 0.393 in experiment [13]; 0.638 in [14]; 0.562 in the experiment on Lefty1; -0.181 in [16]. Further, the composite Z-score in [1] is 0.168 (inactive). For the same compound, the z-score in experiment [15] was -0.86; in experiment [17], 0.949 (inactive).
On to `O=C1[C@H]2[C@H]3[C@H](O)[C@H](O)CC(=NOC[C@@H](O)COCc4ccco4)[C@@H]3CC[C@H]2C(=O)N1Cc1ccc2c(c1)OCO2`, for which the composite z-score with Albumin (Bos taurus) is 0.29; in experiment [2], -0.127; in [3], -0.148; in experiment [4], -0.307; in experiment [5], -0.0845; in experiment [6], 0.123. Further, the composite z-score in the experiment on Sam68 (KHDRBS1) was 0.275; in experiment [7], 1.54; in experiment [8], -0.19; in experiment [9], -0.133; in experiment [10], -0.499; in experiment [11], -0.347. Also, the composite z-score in [12] was -0.952; in experiment [13], 1.35; in [14], 1.56; in the experiment with Lefty1 it was 0.793; in experiment [16], -0.63. Also, the composite Z-score in [1] was 0.564 (inactive). Moreover, the z-score is 0.96 in experiment [15] and -0.0365 (inactive) in experiment [17].
As for `COC(=O)CC=C[C@@H](C)[C@@H](C=NOC(C)CN1CCCc2nc(C)c(C)cc21)NS(=O)(=O)c1ccc(C)cc1` (stereo not given in full), the composite z-score in the experiment with Albumin (Bos taurus) was -0.515; in [2], 0.033; in experiment [3], 0.0098; in experiment [4] it was -0.19; in experiment [5], 0.726; in experiment [6], 0.416. The composite z-score is 1.14 in the experiment on Sam68 (KHDRBS1); 0.641 in [7]; 0.0308 in experiment [8]; 2.64 in experiment [9]; 0.549 in experiment [10]; 0.299 in experiment [11]. Moreover, the composite z-score in experiment [12] turned out to be 0.451; in experiment [13] it was 0.789; in experiment [14], 0.533; in the experiment with Lefty1, 0.765; in [16] it was 0.11. In addition, the composite Z-score in experiment [1] is 0.964 (inactive). Moreover, the z-score in [15] was 0.835; in [17], 0.679 (inactive).
With `CC#CCOCCC=C1c2ccccc2[C@@H](OC)[C@@H]1C`, the composite z-score was 0.556 with Albumin (Bos taurus); -0.128 in [2]; -0.101 in [3]; 0.336 in experiment [4]; -0.336 in [5]; -0.0059 in [6]. In addition, the composite z-score was 0.151 with Sam68 (KHDRBS1); 0.337 in experiment [7]; -0.515 in [8]; 1.79 in experiment [9]; -0.0931 in [10]; -0.0029 in [11]. For the same compound, the composite z-score was determined as 0.329 in [12]; 0.331 in experiment [13]; 0.412 in [14]; 1.24 in the experiment on Lefty1; 0.725 in [16]. For the same compound, the composite Z-score in experiment [1] was 0.549 (inactive). Further, the z-score in experiment [15] is -0.198; in experiment [17], -0.693 (inactive).
With `CC(C)=NOC(C)CN1CCCCc2nc(C)c(C)cc21` (stereo not given), the composite z-score is 0.673 in the experiment with Albumin (Bos taurus); 0.169 in [2]; -0.0859 in experiment [3]; 0.418 in experiment [4]; 0.951 in experiment [5]; 0.045 in [6]. Besides, the composite z-score with Sam68 (KHDRBS1) is 0.313; in [7] it was 0.732; in [8], 0.109; in [9], 0.734; in [10], -0.368; in experiment [11], -0.368. Besides, the composite z-score in [12] is 0.755; in experiment [13], 0.886; in experiment [14], 0.234; in the experiment on Lefty1, 0.603; in experiment [16] it was -0.0583. Further, the composite Z-score in experiment [1] is 0.761 (inactive). Moreover, the z-score is 0.23 in experiment [15] and -0.327 (inactive) in experiment [17].

Values taken from PubChem BioAssay.
